Experimental data reported in PubChem BioAssay AID1159580 (chemical genetic matrix, 2015).
About 2,000 (36%) of roughly 5,500 compounds were called active. Not shown: some 18% with an inconclusive outcome. Cut-off read from the data, not from the text of the source: active = normalized growth mostly below about 0.91 (no sharp cut-off); inconclusive = no clear call, values can overlap the other calls; inactive = mostly above about 0.92. The list shows a part of the results.

Experiment: chemical genetic growth profiling, strain panel (AID 1159580);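 note: tested at 20 µM; growth read once vehicle control cultures reached saturation at 30 °C; 1 = growth at the plate median or of vehicle wells; lower values mean less growth of the strain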
Settings: growth OD

Measured: normalized growth

O=S1OCC2C(CO1)C1(Cl)C(Cl)=C(Cl)C2(Cl)C1(Cl)Cl (centres undefined)
inactive: S. cerevisiae deletion strains, locus YJR043C, strain POL32, hits give low values 0.96 | S. cerevisiae deletion strains, locus YJR075W, strain HOC1, hits give low values 0.986 | S. cerevisiae deletion strains, locus YKL009W, strain mrt4, hits give low values 0.947 | S. cerevisiae deletion strains, locus YKL068W, hits give low values 0.964 | S. cerevisiae deletion strains, locus YKL085W, strain MDH1 (second series), hits give low values 0.982 | S. cerevisiae deletion strains, locus YKL085W, strain MDH1, hits give low values 0.982 | S. cerevisiae deletion strains, locus YKL160W, strain elf1, hits give low values 0.953 | S. cerevisiae deletion strains, locus YKL190W, strain CNB1, hits give low values 1 | S. cerevisiae deletion strains, locus YKR001C, strain vps1, hits give low values 0.975 | S. cerevisiae deletion strains, locus YKR026C, strain gcn3, hits give low values 0.987 | S. cerevisiae deletion strains, locus YKR091W, strain srl3, hits give low values 0.991 | S. cerevisiae deletion strains, locus YLL001W, strain dnm1, hits give low values 0.99 | S. cerevisiae deletion strains, locus YLL026W, hits give low values 1 | S. cerevisiae deletion strains, locus YLL041C, strain sdh2, hits give low values 0.992 | S. cerevisiae deletion strains, locus YLR027C, strain aat2, hits give low values 0.961 | S. cerevisiae deletion strains, locus YLR039C, strain RIC1, hits give low values 1.06 | S. cerevisiae deletion strains, locus YLR058C, strain SHM2, hits give low values 0.979 | S. cerevisiae deletion strains, locus YLR102C, strain apc9, hits give low values 0.973 | S. cerevisiae deletion strains, locus YLR221C, strain rsa3, hits give low values 0.931 | S. cerevisiae deletion strains, locus YLR258W, strain gsy2, hits give low values 0.973 | S. cerevisiae deletion strains, locus YLR262C, strain YPT6 (second series), hits give low values 1.06 | S. cerevisiae deletion strains, locus YLR262C, strain YPT6, hits give low values 1.05 | S. cerevisiae deletion strains, locus YLR268W, strain sec22, hits give low values 0.97 | S. cerevisiae deletion strains, locus YLR320W, strain mms22, hits give low values 0.961 | S. cerevisiae deletion strains, locus YLR330W, strain CHS5, hits give low values 0.984 | S. cerevisiae deletion strains, locus YLR342W, strain FKS1 (second series), hits give low values 0.872 | S. cerevisiae deletion strains, locus YLR342W, strain FKS1, hits give low values 0.991 | S. cerevisiae deletion strains, locus YLR357W, strain rsc2, hits give low values 0.996 | S. cerevisiae deletion strains, locus YLR370C, strain arc18, hits give low values 0.997 | S. cerevisiae deletion strains, locus YLR371W, strain rom2, hits give low values 0.949 | S. cerevisiae deletion strains, locus YLR384C, strain iki3, hits give low values 1 | S. cerevisiae deletion strains, locus YLR418C, strain cdc73, hits give low values 0.946 | S. cerevisiae deletion strains, locus YML016C, strain PPZ1, hits give low values 0.991 | S. cerevisiae deletion strains, locus YML032C, strain rad52, hits give low values 0.974 | S. cerevisiae deletion strains, locus YML120C, strain ndi1, hits give low values 0.983 | S. cerevisiae deletion strains, locus YML124C, strain tub3, hits give low values 0.976 | S. cerevisiae deletion strains, locus YMR058W, strain fet3, hits give low values 0.976 | S. cerevisiae deletion strains, locus YMR078C, strain ctf18, hits give low values 0.977 | S. cerevisiae deletion strains, locus YMR125W, strain sto1, hits give low values 0.998 | S. cerevisiae deletion strains, locus YMR129W, hits give low values 0.992 | S. cerevisiae deletion strains, locus YMR205C, strain PFK2, hits give low values 0.91 | S. cerevisiae deletion strains, locus YMR223W, strain ubp8, hits give low values 0.955 | S. cerevisiae deletion strains, locus YMR231W, strain pep5, hits give low values 0.97 | S. cerevisiae deletion strains, locus YMR263W, strain SAP30, hits give low values 0.946 | S. cerevisiae deletion strains, locus YMR307W, strain GAS1, hits give low values 0.978 | S. cerevisiae deletion strains, locus YNL067W, strain RPL9B, hits give low values 0.981 | S. cerevisiae deletion strains, locus YNL071W, strain lat1, hits give low values 0.966 | S. cerevisiae deletion strains, locus YNL128W, strain TEP1, hits give low values 0.975 | S. cerevisiae deletion strains, locus YNL153C, strain GIM3, hits give low values 0.987 | S. cerevisiae deletion strains, locus YNL209W, strain ssb2, hits give low values 0.991 | S. cerevisiae deletion strains, locus YNL233W, strain BNI4, hits give low values 1 | S. cerevisiae deletion strains, locus YNL248C, strain rpa49, hits give low values 0.992 | S. cerevisiae deletion strains, locus YNL250W, strain rad50, hits give low values 0.957 | S. cerevisiae deletion strains, locus YNL271C, strain bni1, hits give low values 0.971 | S. cerevisiae deletion strains, locus YNL298W, strain CLA4, hits give low values 0.946 | S. cerevisiae deletion strains, locus YNL322C, strain KRE1 (second series), hits give low values 0.986 | S. cerevisiae deletion strains, locus YNL322C, strain KRE1, hits give low values 0.978 | S. cerevisiae deletion strains, locus YNR049C, strain mso1, hits give low values 0.997 | S. cerevisiae deletion strains, locus YNR052C, strain pop2, hits give low values 0.968 | S. cerevisiae deletion strains, locus YOL006C, strain TOP1, hits give low values 0.822 | S. cerevisiae deletion strains, locus YOL012C, strain htz1 0.777 | S. cerevisiae deletion strains, locus YOL147C, strain pex11, hits give low values 0.991 | S. cerevisiae deletion strains, locus YOR001W, strain rrp6, hits give low values 0.978 | S. cerevisiae deletion strains, locus YOR061W, strain CKA2, hits give low values 0.987 | S. cerevisiae deletion strains, locus YOR069W, strain VPS5, hits give low values 0.979 | S. cerevisiae deletion strains, locus YOR070C, strain gyp1, hits give low values 0.979 | S. cerevisiae deletion strains, locus YOR080W, strain dia2, hits give low values 0.991 | S. cerevisiae deletion strains, locus YOR083W, strain WHI5, hits give low values 0.942 | S. cerevisiae deletion strains, locus YOR106W, strain vam3, hits give low values 0.884 | S. cerevisiae deletion strains, locus YOR136W, strain idh2, hits give low values 0.98 | S. cerevisiae deletion strains, locus YOR144C, strain elg1, hits give low values 0.984 | S. cerevisiae deletion strains, locus YOR184W, strain ser1, hits give low values 0.887 | S. cerevisiae deletion strains, locus YOR265W, strain rbl2, hits give low values 0.993 | S. cerevisiae deletion strains, locus YOR290C, strain snf2, hits give low values 0.937 | S. cerevisiae deletion strains, locus YOR316C, strain cot1, hits give low values 0.975 | S. cerevisiae deletion strains, locus YPL051W, strain arl3, hits give low values 0.988 | S. cerevisiae deletion strains, locus YPL055C, strain LGE1, hits give low values 0.974 | S. cerevisiae deletion strains, locus YPL078C, strain atp4, hits give low values 0.987 | S. cerevisiae deletion strains, locus YPL106C, strain sse1, hits give low values 0.993 | S. cerevisiae deletion strains, locus YPL240C, strain hsp82, hits give low values 0.991 | S. cerevisiae deletion strains, locus YPL241C, strain CIN2, hits give low values 0.985 | S. cerevisiae deletion strains, locus YPR119W, strain clb2, hits give low values 0.976 | S. cerevisiae deletion strains, locus YPR141C, strain kar3, hits give low values 0.98 | S. cerevisiae deletion strains, locus YPR163C, strain tif3, hits give low values 0.978 | S. cerevisiae deletion strains, locus YPR167C, strain met16, hits give low values 0.971 | S. cerevisiae deletion strains, strain wtn01, hits give low values 0.954 | S. cerevisiae strains, strain wild type, hits give low values 0.987
active: S. cerevisiae deletion strains, locus YNL307C, strain MCK1, hits give low values 0.885 | S. cerevisiae deletion strains, locus YOR270C, strain vph1, hits give low values 0.633
